Source: PubChem BioAssay (EPA / NIEHS)
Records with an inconclusive call do not appear. Activity calls are given as the source filed them. The calls were made as follows, unless noted: active = hit-call score of the fitted dose curve at least 0.9, where 1 is the maximum; inactive = score below 0.9.

What was measured:
[1] = ATG_NRF2_ARE_CIS: Attagene CIS-FACTORIAL HepG2 Assay for human Nuclear Factor Erythroid 2 Related Factor 2 (NFR2) response to Antioxidant Response Elements (ARE) (AID 2282992); settings: HepG2 Attagene ARE/NRF2 reporter, transcription factor activity; actives raise or lower the signal;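 as to AC50: reporter mRNA level measured by RT-PCR and capillary electrophoresis fluorescence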
Procedure, shortened: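 Multiplexed reporter mRNA profiling in HepG2 after a 24 h chemical exposure. Curves fitted in both directions relative to DMSO negative control.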

[2] = ATG_Oct_MLP_CIS: Attagene CIS-FACTORIAL HepG2 Assay for human Octamer-Binding Transcription Factor (Oct) (AID 2282993); settings: HepG2 Attagene cis-factorial Oct reporter, mRNA; actives raise or lower the signal
Procedure, shortened: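 After 24 h compound exposure, transfected HepG2 cells were lysed for total RNA; reporter-specific cDNA was PCR-amplified, fluorescently labelled and sized by capillary electrophoresis. Bidirectional curve fitting used DMSO as baseline.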

[3] = target: Cellular tumor antigen p53 (Homo sapiens) (UniProt P04637); experiment: ATG_p53_CIS: Attagene CIS-FACTORIAL HepG2 Assay for human p53 Transcription Factor (AID 2282994); settings: HepG2 p53 cis-element reporter, Attagene mRNA; actives raise or lower the signal
Sequence of Cellular tumor antigen p53 (Homo sapiens) (P04637 whole entry, looked up): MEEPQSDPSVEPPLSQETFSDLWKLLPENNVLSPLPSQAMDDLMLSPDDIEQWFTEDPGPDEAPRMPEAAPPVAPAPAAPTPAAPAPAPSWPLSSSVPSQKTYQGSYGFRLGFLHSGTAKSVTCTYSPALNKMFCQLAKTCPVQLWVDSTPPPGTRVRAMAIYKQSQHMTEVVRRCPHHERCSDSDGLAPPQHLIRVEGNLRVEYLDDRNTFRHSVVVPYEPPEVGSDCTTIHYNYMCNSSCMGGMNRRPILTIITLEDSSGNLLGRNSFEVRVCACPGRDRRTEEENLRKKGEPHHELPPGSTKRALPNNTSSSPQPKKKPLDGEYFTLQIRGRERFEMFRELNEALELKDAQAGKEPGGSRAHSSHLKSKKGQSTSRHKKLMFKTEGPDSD
Procedure, shortened: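 Multiplexed reporter mRNA assay in human HepG2 liver cells; cis-regulated units report endogenous factor activity. Values come from bidirectional curve fitting against DMSO negative control after 24 h treatment.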

[4] = BSK_3C_TissueFactor: BioMAP Diversity Plus: 3C Assay for Tissue Factor Biomarker Activity (AID 2282997); settings: BioMAP 3C HUVEC, tissue factor biomarker readout; actives raise or lower the signal
Procedure, shortened: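 Primary human umbilical vein endothelial cells in the 3C system were exposed to test chemical for 24 h, then Tissue Factor measured by ELISA. Activity was fitted bidirectionally against DMSO as negative control and baseline.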

[5] = BSK_3C_VCAM1: BioMAP Diversity Plus: 3C Assay for Vascular cell adhesion molecule 1 (VCAM1) Biomarker Activity (AID 2282999); settings: BioMAP 3C HUVEC, VCAM1 ELISA, cytokine-stimulated; actives raise or lower the signal
Procedure, shortened: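 Human umbilical vein endothelial cells (3C system), biomarker read by ELISA 24 h after dosing; bidirectional fit against DMSO baseline. Cytotoxicity tracked by SRB total-protein staining in parallel cultures at biomarker time.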

[6] = target: human Peroxisome Proliferator-activated Receptor delta (PPARd), PPARD (gene 5467) (UniProt Q03181); experiment: ATG_PPARd_TRANS: Attagene TRANS-FACTORIAL HepG2 Assay for human Peroxisome Proliferator-activated Receptor delta (PPARd) (AID 2283002; active = hit-call score of the fitted dose curve at least 0.9, where 1 is the maximum)
Sequence of human Peroxisome Proliferator-activated Receptor delta (PPARd), PPARD (gene 5467) (Q03181 whole entry, looked up, the tested form may be a part): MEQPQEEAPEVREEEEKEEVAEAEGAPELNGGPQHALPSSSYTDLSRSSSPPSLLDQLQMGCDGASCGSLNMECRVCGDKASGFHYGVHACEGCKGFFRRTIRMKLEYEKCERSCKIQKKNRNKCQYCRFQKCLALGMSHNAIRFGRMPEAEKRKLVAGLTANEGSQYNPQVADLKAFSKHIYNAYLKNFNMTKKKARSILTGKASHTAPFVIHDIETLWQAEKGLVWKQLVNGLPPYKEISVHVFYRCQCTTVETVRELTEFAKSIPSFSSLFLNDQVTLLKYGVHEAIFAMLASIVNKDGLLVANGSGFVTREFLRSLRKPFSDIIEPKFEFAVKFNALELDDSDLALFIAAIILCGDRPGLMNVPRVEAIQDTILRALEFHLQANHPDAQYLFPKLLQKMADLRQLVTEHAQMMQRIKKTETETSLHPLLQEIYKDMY
Procedure, shortened: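 HepG2 cells transiently transfected with GAL4-UAS multiplexed reporter units driven by exogenous chimeric NR-GAL4 proteins; 24 h compound exposure. Reporter mRNA measured by RT-PCR, 6-FAM primer extension, HpaI digestion and capillary electrophoresis; gain of signal fitted relative to DMSO.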

[7] = read-out: Intercellular Adhesion Molecule 1 (ICAM1), ICAM1 (gene 3383); experiment: BSK_3C_ICAM1: BioMAP Diversity Plus: 3C Assay for Intercellular Adhesion Molecule 1 (ICAM1) Biomarker Activity (AID 2283003); settings: primary human endothelial cells (HUVEC); actives raise or lower the signal
Procedure, shortened: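 HUVEC primary cells stimulated under 3C conditions; ICAM1 measured by ELISA 24 h after compound dosing. Curves fitted bidirectionally against the DMSO baseline. Overt cytotoxicity checked by SRB staining of parallel cultures.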

[8] = BSK_3C_Proliferation: Cell Proliferation Assessment in the BioMAP Diversity Plus: 3C Assay (AID 2283006); settings: primary human endothelial cells (HUVEC);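 as to AC50: potency may reflect either rise or fall in cell number versus DMSO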
Procedure, shortened: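 Subconfluent HUVEC (3C system) cultured with chemical; relative cell number read at 48 h by sulforhodamine B total-protein staining (0.1% SRB after 10% TCA fixation, 560 nm). Bidirectional fit relative to DMSO.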

[9] = target: Peroxisome proliferator-activated receptor gamma (Homo sapiens) (UniProt P37231); experiment: ATG_PPARg_TRANS: Attagene TRANS-FACTORIAL HepG2 Assay for human Peroxisome Proliferator-activated Receptor-gamma (PPARg) (AID 2283007; active = hit-call score of the fitted dose curve at least 0.9, where 1 is the maximum)
Sequence of Peroxisome proliferator-activated receptor gamma (Homo sapiens) (P37231 whole entry, looked up, the tested form may be a part): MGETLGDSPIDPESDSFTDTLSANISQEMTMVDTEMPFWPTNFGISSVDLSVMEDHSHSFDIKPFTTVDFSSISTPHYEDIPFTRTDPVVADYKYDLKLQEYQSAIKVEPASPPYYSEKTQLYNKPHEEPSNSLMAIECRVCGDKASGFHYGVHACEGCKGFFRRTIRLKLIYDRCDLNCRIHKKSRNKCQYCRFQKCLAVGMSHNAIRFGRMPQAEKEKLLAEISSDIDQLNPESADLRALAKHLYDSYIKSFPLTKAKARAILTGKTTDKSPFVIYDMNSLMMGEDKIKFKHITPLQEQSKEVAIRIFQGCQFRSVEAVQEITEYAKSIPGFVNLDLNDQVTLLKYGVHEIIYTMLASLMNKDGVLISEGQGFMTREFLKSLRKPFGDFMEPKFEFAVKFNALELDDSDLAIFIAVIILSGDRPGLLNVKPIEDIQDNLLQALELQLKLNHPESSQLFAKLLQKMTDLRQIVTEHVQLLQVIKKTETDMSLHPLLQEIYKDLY
Procedure, shortened: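 Transient transfection of HepG2 with GAL4-UAS-driven reporter units; chemical dosing 24 h; total RNA → oligo(dT) RT → PCR with reporter primers → 6-FAM primer extension → HpaI digest 2 h 37 C → capillary electrophoresis. Positive direction vs DMSO.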

[10] = target: Nuclear receptor subfamily 1 group I member 2 (Homo sapiens) (UniProt O75469); experiment: ATG_PXR_TRANS: Attagene TRANS-FACTORIAL HepG2 Assay for human Pregnane X Receptor (PXR) (AID 2283008; active = hit-call score of the fitted dose curve at least 0.9, where 1 is the maximum)
Sequence of Nuclear receptor subfamily 1 group I member 2 (Homo sapiens) (O75469 whole entry, looked up, the tested form may be a part): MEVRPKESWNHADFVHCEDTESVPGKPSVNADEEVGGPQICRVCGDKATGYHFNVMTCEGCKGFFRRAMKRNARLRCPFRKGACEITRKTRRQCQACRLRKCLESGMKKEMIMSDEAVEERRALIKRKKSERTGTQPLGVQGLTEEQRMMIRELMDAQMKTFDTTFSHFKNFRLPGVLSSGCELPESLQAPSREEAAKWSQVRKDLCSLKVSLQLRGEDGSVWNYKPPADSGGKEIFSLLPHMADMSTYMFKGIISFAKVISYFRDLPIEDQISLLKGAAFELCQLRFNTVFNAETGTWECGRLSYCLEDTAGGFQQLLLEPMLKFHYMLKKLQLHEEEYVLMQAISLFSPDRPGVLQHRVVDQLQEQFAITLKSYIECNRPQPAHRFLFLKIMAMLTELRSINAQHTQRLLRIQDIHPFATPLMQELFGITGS
Procedure, shortened: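 Measures mRNA induction of a GAL4-UAS-driven reporter in human HepG2 cells transiently expressing PXR fused to Gal4, following 24 h treatment. DMSO served as negative control and baseline.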

[11] = target: Retinoic acid receptor RXR-alpha (Homo sapiens) (UniProt P19793); experiment: ATG_RXRa_TRANS: Attagene TRANS-FACTORIAL HepG2 Assay for human Retinoid X Receptor alpha (RXRa) (AID 2283012; active = hit-call score of the fitted dose curve at least 0.9, where 1 is the maximum)
Sequence of Retinoic acid receptor RXR-alpha (Homo sapiens) (P19793 whole entry, looked up, the tested form may be a part): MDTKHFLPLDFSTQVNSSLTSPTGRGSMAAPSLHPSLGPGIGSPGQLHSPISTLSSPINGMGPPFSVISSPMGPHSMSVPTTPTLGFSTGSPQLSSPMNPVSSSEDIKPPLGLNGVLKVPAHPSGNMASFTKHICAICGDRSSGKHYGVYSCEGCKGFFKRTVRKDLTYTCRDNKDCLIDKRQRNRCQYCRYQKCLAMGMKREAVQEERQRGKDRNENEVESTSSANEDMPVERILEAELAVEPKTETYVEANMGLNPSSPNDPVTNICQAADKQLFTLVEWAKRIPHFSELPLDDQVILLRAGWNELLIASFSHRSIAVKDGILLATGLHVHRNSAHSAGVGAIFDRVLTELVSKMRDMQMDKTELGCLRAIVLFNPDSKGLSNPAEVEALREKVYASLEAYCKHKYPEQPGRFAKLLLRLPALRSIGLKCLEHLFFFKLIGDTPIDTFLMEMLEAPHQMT
Procedure, shortened: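 HepG2 cells transiently transfected with GAL4-UAS reporter units and chimeric RXRa-Gal4 protein, treated 24 h. Reporter mRNA measured by RT-PCR, fluorescent labelling, HpaI digestion and capillary electrophoresis. Induction fitted against DMSO.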

[12] = BSK_4H_Eotaxin3: BioMAP Diversity Plus: 4H Assay for Eotaxin 3 Biomarker Activity (AID 2283000); settings: primary human endothelial cells (HUVEC); actives raise or lower the signal;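 also: CCL26 protein level quantified by ELISA in parallel with SRB cytotoxicity check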
Procedure, shortened: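 HUVEC, 24 h post-dose, ELISA for Eotaxin-3/CCL26. Gain or loss of signal fitted bidirectionally vs DMSO baseline.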

[13] = target: human Peroxisome Proliferator-activated Receptor alpha (PPARa), PPARA (gene 5465) (UniProt Q07869); experiment: ATG_PPARa_TRANS: Attagene TRANS-FACTORIAL HepG2 Assay for human Peroxisome Proliferator-activated Receptor alpha (PPARa) (AID 2283001; active = hit-call score of the fitted dose curve at least 0.9, where 1 is the maximum)
Sequence of human Peroxisome Proliferator-activated Receptor alpha (PPARa), PPARA (gene 5465) (Q07869 whole entry, looked up, the tested form may be a part): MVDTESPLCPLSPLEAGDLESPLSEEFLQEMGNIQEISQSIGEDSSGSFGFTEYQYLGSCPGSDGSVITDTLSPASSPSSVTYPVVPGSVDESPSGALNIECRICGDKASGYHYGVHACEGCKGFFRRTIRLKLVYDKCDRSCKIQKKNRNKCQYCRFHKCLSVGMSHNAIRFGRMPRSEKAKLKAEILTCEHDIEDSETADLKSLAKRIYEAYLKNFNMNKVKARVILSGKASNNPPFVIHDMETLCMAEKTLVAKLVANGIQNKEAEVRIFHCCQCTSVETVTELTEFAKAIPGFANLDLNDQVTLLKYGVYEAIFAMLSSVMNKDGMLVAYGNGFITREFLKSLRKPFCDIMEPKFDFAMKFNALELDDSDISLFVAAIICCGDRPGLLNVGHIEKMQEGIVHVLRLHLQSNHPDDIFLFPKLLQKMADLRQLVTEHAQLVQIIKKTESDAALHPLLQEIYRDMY
Procedure, shortened: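 HepG2 cells transiently transfected with multiplexed GAL4-UAS reporters driven by exogenous chimeric NR-Gal4 proteins; reporter mRNA measured after 24 h dosing. Read-out by RT-PCR, 6-FAM labelling, HpaI digestion and capillary electrophoresis; gain of signal versus DMSO.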

[14] = target: human RAR-related Orphan Receptor beta (RORb), RORB (gene 6096) (UniProt Q92753); experiment: ATG_RORb_TRANS: Attagene TRANS-FACTORIAL HepG2 Assay for human RAR-related Orphan Receptor beta (RORb) (AID 2283010; active = hit-call score of the fitted dose curve at least 0.9, where 1 is the maximum)
Sequence of human RAR-related Orphan Receptor beta (RORb), RORB (gene 6096) (Q92753 whole entry, looked up, the tested form may be a part): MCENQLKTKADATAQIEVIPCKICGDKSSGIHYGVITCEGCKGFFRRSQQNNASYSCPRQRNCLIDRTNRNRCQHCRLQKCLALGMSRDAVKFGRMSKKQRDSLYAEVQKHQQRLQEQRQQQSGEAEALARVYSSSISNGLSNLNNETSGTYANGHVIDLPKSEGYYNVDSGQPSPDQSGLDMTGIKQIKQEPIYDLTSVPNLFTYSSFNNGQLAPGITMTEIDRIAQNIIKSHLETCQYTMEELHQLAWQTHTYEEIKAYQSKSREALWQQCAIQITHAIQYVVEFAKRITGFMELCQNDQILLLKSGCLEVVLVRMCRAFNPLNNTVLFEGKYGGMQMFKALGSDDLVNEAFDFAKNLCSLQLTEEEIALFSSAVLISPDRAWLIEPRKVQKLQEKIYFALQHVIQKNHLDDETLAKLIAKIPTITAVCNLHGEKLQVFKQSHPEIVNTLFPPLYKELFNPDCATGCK
Procedure, shortened: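 HepG2 cells transiently transfected with GAL4-UAS reporter units expressing chimeric NR-Gal4 protein; reporter mRNA measured 24 h after dosing by RT-PCR, 6-FAM labelling and capillary electrophoresis. Gain-of-signal fitted relative to DMSO baseline.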

[15] = target: human RAR-related Orphan Receptor gamma (RORg), RORC (gene 6097) (UniProt P51449); experiment: ATG_RORg_TRANS: Attagene TRANS-FACTORIAL HepG2 Assay for human RAR-related Orphan Receptor gamma (RORg) (AID 2283011; active = hit-call score of the fitted dose curve at least 0.9, where 1 is the maximum)
Sequence of human RAR-related Orphan Receptor gamma (RORg), RORC (gene 6097) (P51449 whole entry, looked up, the tested form may be a part): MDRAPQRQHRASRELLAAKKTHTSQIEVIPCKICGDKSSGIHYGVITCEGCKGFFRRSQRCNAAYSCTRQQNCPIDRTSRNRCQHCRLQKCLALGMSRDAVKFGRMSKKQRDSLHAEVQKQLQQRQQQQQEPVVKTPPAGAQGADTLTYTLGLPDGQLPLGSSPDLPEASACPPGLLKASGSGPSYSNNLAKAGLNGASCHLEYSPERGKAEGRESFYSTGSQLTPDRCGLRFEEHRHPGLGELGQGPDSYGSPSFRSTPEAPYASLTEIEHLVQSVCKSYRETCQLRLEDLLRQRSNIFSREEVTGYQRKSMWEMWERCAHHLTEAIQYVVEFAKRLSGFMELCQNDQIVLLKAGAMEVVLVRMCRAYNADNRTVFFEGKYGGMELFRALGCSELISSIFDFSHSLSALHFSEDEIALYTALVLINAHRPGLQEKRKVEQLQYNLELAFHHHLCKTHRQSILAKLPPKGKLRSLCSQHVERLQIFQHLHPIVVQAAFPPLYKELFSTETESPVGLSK
Procedure, shortened: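 Readout: reporter transcript induction (RT-PCR, fluorescent primer extension, capillary electrophoresis) after 24 h compound exposure of transiently transfected HepG2 cells carrying a RORg-Gal4 chimera and GAL4-UAS reporters; DMSO served as baseline, with increasing signal fitted.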

[16] = BSK_3C_uPAR: BioMAP Diversity Plus: 3C Assay for Urokinase-type plasminogen activator receptor (uPAR) Biomarker Activity (AID 2282998); settings: BioMAP 3C HUVEC, uPAR biomarker ELISA; actives raise or lower the signal
Procedure, shortened: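 Values derive from bidirectional curve fitting relative to DMSO, which served as baseline of activity. uPAR was measured by ELISA in human umbilical vein endothelial primary cultures 24 h after compound addition.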

[17] = target: human Retinoic Acid Receptor beta (RARb), RARB (gene 5915) (UniProt P10826); experiment: ATG_RARb_TRANS: Attagene TRANS-FACTORIAL HepG2 Assay for human Retinoic Acid Receptor beta (AID 2283004; active = hit-call score of the fitted dose curve at least 0.9, where 1 is the maximum)
Procedure, shortened: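 HepG2 cells transiently transfected with multiplexed GAL4-UAS reporter units expressing chimeric NR–Gal4 fusions; 24 h compound exposure. Reporter mRNA quantified by RT-PCR, 6-FAM labelling, HpaI digestion and capillary electrophoresis; gain-of-signal fitted against DMSO baseline.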

[18] = target: Retinoic acid receptor alpha (Homo sapiens) (UniProt P10276); experiment: ATG_RARa_TRANS: Attagene TRANS-FACTORIAL HepG2 Assay for human Retinoic Acid Receptor alpha (RARa) (AID 2283005; active = hit-call score of the fitted dose curve at least 0.9, where 1 is the maximum)
Procedure, shortened: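 HepG2 transiently transfected with multiplex GAL4-UAS reporter units including a human RARa–GAL4 chimera; 24 h compound exposure. Reporter mRNA quantified by RT-PCR, 6-FAM labeling and capillary electrophoresis; gain of signal versus DMSO.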

[19] = target: human Retinoic Acid Receptor gamma (RARg), RARG (gene 5916) (UniProt P13631); experiment: ATG_RARg_TRANS: Attagene TRANS-FACTORIAL HepG2 Assay for human Retinoic Acid Receptor gamma (RARg) (AID 2283009; active = hit-call score of the fitted dose curve at least 0.9, where 1 is the maximum)
Sequence of human Retinoic Acid Receptor gamma (RARg), RARG (gene 5916) (P13631 whole entry, looked up, the tested form may be a part): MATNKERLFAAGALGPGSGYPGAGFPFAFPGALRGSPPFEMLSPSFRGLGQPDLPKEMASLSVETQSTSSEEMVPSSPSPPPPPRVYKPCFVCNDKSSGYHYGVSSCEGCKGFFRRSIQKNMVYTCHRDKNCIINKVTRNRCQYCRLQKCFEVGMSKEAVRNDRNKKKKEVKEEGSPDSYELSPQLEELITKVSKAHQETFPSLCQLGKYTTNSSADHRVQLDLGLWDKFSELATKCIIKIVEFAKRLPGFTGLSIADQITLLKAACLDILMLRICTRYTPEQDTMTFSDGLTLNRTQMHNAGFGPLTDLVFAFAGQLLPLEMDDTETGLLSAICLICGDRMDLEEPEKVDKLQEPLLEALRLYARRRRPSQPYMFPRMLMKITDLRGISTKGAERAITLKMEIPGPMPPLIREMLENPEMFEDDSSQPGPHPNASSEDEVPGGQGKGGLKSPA
Procedure, shortened: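 HepG2 transiently transfected with GAL4-UAS reporter units and chimeric NR-Gal4 constructs; 24 h compound exposure. Reporter mRNA quantified by RT-PCR, FAM labeling, HpaI digestion and capillary electrophoresis; gain-of-signal versus DMSO.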

[20] = target: human Retinoid X Receptor beta (RXRb), RXRB (gene 6257) (UniProt P28702); experiment: ATG_RXRb_TRANS: Attagene TRANS-FACTORIAL HepG2 Assay for human Retinoid X Receptor beta (RXRb) (AID 2283013; active = hit-call score of the fitted dose curve at least 0.9, where 1 is the maximum)
Sequence of human Retinoid X Receptor beta (RXRb), RXRB (gene 6257) (P28702 whole entry, looked up, the tested form may be a part): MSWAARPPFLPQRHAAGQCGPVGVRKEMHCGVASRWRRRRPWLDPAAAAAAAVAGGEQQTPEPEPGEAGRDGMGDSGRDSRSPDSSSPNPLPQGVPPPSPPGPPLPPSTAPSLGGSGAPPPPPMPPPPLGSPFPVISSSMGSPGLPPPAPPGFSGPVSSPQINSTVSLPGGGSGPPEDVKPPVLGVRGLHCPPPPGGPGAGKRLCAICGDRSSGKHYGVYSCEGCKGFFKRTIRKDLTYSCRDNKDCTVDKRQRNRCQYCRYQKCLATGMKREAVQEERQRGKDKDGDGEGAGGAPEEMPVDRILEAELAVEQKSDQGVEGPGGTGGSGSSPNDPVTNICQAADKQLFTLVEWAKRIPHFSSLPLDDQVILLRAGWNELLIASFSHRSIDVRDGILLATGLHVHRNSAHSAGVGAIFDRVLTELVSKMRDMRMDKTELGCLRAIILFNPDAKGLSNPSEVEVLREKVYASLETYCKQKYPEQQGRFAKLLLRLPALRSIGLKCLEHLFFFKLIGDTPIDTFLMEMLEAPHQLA
Procedure, shortened: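 HepG2 cells were transiently transfected with multiplexed GAL4-UAS reporters and a chimeric RXRb-Gal4 construct, then exposed for 24 h. Reporter mRNA was quantified by RT-PCR, FAM labeling, HpaI digestion and capillary electrophoresis; gain of signal was scored against DMSO.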

Measured: AC50

Cc1ccc(OP(=O)(Oc2ccc(C)cc2C)Oc2ccc(C)cc2C)c(C)c1
active: [1] 12.3 µM | [8] 6.87 µM | [9] 1.3 µM | [10] 0.0821 µM
inactive: [2] | [3] | [4] | [5] | [6] | [7] | [11]

CCN(CC)C(=O)C(Cl)=C(C)OP(=O)(OC)OC
active: [1] 38.6 µM
not listed: [9] | [11] | [16] | [17] | [18] | [19] | [20]
inactive: all other assays above

C[C@]12CC[C@@H](O)C[C@@H]1CC[C@@H]1[C@@H]2CC[C@]2(C)C(=O)CC[C@@H]12
not listed: [5] | [6] | [9] | [11] | [12]
inactive: all other assays above

O=S(=O)(c1ccc(Cl)cc1)c1cc(Cl)c(Cl)cc1Cl
inactive: [2] | [3] | [4] | [6] | [7] | [11]
active: [1] 10.4 µM | [16] 6.4 µM | [8] 5.2 µM | [9] 7.66 µM | [10] 1.25 µM

O=C(Cc1ccccc1)OCCc1ccccc1
not listed: [5] | [10] | [11] | [14] | [16] | [17] | [18]
inactive: all other assays above
